The values that follow come from PubChem BioAssay.

Values without a mark were called inactive. For some assays here: Potency and affinity values are given separately. Calls of active or inactive are those of the source. Unless noted, how the calls were made is not given here.

A short description of assay [1]: antimalarial activity against Dd2 strain (AID 2302;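 active means growth inhibition above 50% at the single 2 µM test dose, taken to imply half-maximal potency below 2 µM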;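 further: 0% = DMSO untreated growth and 100% = chloroquine plus artemisinin killed control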). As to conditions: P. falciparum Dd2 in RBCs, LDH growth readout, 72 h; at 2 µM; hits give high values.
Assay [2] can be described thus: HepG2 cytotoxicity, primary screen, cytotoxicity control for P. falciparum antimalarial project, cell-based, ATP luminescence (AID 2303;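 active means inhibition above 50%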;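 further: 0% = DMSO wells and 100% = digitonin-killed cells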). The settings on record: HepG2 viability, 24-48 h, at 10 µM, hits give high values.
The target of assay [3] is L-lactate dehydrogenase (Plasmodium falciparum (isolate CDC / Honduras)) (UniProt Q27743). The assay can be described thus: PfLDH activity inhibition – cell lysate, 3D7 strain, counter-screen for P. falciparum growth inhibition project (AID 2304).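 Further: 0% = vehicle and 100% = reference inhibitor.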 The settings on record: P. falciparum 3D7 crude extract, LDH APAD/NBT absorbance; at 2 µM; hits give high values. (A counterscreen serves to expose hits that act by an unwanted route or on another target.)

A short description of assay [4]: inhibition of 3D7 malaria parasite growth – strain 3D7 (AID 2306).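 Further: 0% = DMSO wells and 100% = chloroquine plus artemisinin control wells.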 As to conditions: P. falciparum 3D7 erythrocytic growth, LDH absorbance, 72 h; at 2 µM; hits give high values.
Assay [5] has as its target Calcium-dependent protein kinase 1 (Plasmodium falciparum (isolate 3D7)) (UniProt P62344). The assay can be described thus: PfCDPK1 kinase inhibitors, biochemical, TCAMS library (AID 1159585; cut-off not given, nearly all actives have IC50 up to about 0.98 µM;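 further: inhibitors leave more ATP so luminescence rises with inhibition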). As to conditions: recombinant PfCDPK1, Kinase-Glo ATP depletion luminescence. (In general: In Kinase-Glo more light means more ATP remaining.)
Assay [6] deals with Plasmodium falciparum protein kinase 6 (PK6, PF3D7_1337100) (UniProt Q8IDW1). The assay can be described thus: PfPK6 kinase inhibitors, biochemical, TCAMS library (AID 1159586). The settings on record: recombinant PfPK6, Kinase-Glo ATP depletion luminescence.
Assay [7] deals with Protein kinase 7 (PK7), Plasmodium falciparum 3D7 (PF3D7_0213400) (UniProt Q7YTF7). The assay can be described thus: inhibition of Plasmodium PK7 catalytic activity – biochemical, TCAMS antimalarial set, Kinase-Glo luminescence (AID 1159587). As to conditions: recombinant PfPK7, Kinase-Glo ATP depletion luminescence.
Assay [8] addresses Calcium-dependent protein kinase 4 (Plasmodium falciparum (isolate 3D7)) (UniProt Q8IBS5). The assay can be described thus: PfCDPK4 kinase inhibitors, biochemical, TCAMS library (AID 1159588; cut-off not given, nearly all actives have IC50 up to about 0.91 µM). As to conditions: recombinant PfCDPK4, Kinase-Glo ATP depletion luminescence.

Chain of Calcium-dependent protein kinase 1 (Plasmodium falciparum (isolate 3D7)) (P62344 whole entry, looked up): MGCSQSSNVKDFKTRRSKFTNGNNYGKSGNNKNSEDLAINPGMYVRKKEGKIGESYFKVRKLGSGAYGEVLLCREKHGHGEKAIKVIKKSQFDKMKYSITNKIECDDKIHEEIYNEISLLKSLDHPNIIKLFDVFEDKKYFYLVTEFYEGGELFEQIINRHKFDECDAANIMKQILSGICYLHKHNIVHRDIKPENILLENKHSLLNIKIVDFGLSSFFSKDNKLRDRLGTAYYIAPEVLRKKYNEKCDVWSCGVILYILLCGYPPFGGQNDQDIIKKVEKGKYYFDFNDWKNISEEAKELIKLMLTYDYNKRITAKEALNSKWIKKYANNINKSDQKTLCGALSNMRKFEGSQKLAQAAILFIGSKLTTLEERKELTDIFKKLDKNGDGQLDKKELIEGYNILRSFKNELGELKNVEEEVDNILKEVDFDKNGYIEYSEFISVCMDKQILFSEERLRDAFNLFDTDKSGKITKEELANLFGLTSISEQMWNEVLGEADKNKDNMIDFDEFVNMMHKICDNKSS
Chain of Plasmodium falciparum protein kinase 6 (PK6, PF3D7_1337100) (Q8IDW1 1-305): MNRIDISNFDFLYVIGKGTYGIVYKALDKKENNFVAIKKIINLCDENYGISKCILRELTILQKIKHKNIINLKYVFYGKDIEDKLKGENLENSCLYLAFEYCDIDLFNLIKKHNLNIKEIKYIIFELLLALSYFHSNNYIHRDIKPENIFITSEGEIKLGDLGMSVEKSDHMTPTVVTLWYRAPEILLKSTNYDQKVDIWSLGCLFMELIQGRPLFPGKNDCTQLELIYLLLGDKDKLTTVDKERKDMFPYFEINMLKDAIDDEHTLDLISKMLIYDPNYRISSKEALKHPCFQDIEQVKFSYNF
Chain of L-lactate dehydrogenase (Plasmodium falciparum (isolate CDC / Honduras)) (Q27743 whole entry, looked up): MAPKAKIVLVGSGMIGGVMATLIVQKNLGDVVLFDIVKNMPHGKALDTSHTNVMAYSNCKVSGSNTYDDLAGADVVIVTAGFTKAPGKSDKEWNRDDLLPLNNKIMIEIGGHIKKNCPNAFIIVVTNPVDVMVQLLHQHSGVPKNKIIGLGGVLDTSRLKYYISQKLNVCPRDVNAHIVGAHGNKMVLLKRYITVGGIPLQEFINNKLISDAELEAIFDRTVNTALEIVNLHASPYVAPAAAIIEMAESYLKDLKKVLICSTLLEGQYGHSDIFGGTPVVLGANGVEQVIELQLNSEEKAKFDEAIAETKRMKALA
Chain of Protein kinase 7 (PK7), Plasmodium falciparum 3D7 (PF3D7_0213400) (Q7YTF7 1-343): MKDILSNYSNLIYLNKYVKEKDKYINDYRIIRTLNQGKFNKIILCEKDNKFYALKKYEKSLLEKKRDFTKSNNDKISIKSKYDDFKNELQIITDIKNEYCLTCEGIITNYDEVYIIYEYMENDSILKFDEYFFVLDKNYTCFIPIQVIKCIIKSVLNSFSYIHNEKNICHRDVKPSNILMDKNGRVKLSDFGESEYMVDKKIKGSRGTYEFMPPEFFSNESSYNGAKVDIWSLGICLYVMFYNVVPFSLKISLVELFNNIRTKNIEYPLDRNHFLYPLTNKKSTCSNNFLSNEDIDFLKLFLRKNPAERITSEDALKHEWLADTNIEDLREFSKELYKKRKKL
Chain of Calcium-dependent protein kinase 4 (Plasmodium falciparum (isolate 3D7)) (Q8IBS5 whole entry, looked up): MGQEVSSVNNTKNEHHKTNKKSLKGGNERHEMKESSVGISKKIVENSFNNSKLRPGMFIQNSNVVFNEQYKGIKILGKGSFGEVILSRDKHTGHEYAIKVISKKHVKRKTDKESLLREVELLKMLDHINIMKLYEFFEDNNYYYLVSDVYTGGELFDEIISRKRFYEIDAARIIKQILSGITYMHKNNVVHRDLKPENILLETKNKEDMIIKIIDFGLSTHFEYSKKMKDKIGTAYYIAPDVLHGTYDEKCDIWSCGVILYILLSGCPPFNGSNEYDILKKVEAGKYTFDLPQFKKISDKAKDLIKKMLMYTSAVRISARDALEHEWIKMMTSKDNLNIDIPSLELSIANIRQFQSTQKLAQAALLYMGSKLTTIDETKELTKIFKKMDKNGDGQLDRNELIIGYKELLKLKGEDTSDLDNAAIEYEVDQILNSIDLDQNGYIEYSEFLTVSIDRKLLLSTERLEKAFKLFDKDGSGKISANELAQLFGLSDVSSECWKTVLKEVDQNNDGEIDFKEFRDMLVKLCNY

Usually inhibition stands for the relative decrease from the control value, in per cent. `COc1ccc(NC(=O)Nc2cc(C)nc3ccccc23)cc1Cl`: the growth inhibition in assay [1] is 49%; in assay [4] it was 104% (active). Also, the inhibition in assay [2] was 4%; in assay [3], -2%. Moreover, the result in assay [5], in assay [6], in assay [7] and in assay [8] was inactive.
Turning to `CCc1ccc(C(=O)NC(=O)c2ccccc2O)cc1`, the growth inhibition was 84% (active) in assay [1] and 95% (active) in assay [4]. For the same compound, the inhibition in assay [2] was -4%; in assay [3], 1%. Further, the result in assay [5], in assay [6], in assay [7] and in assay [8] was inactive.
In the case of `CCCC(CNCc1cccc(OCC)c1)CNc1cc(=O)c2ccccc2[nH]1` (configuration not stated), the growth inhibition is 97% (active) in assay [1] and 101% (active) in assay [4]. Further, the inhibition is -4% in assay [2] and 4% in assay [3]. In addition, the outcome in assay [5], in assay [6], in assay [7] and in assay [8] was inactive.
For `COc1cc(NC(=O)Nc2cc(C)nc3ccccc23)cc(OC)c1`, the growth inhibition in assay [1] is 57% (active); in assay [4], 104% (active). Besides, the inhibition was 5% in assay [2] and -4% in assay [3]. For the same compound, the outcome in assay [5], in assay [6], in assay [7] and in assay [8] was inactive.
Take `CC1(C)C(N(O)C(=O)Nc2ccc(Cl)c(Cl)c2)N(c2ccc(Cl)c(Cl)c2)C(=O)N1CCc1ccccc1` (configuration not stated): the figures for the growth inhibition in assay [1] and in assay [4] were 93% (active) and 91% (active), respectively. Besides, the inhibition is 10% in assay [2] and -1% in assay [3]. In addition, the outcome in assay [5], in assay [6], in assay [7] and in assay [8] was inactive.
Consider `c1ccc(COc2ccc(Cn3ccc(-c4ccc(-n5ccnc5)cc4)n3)cc2)cc1` (tested in a mixture with another compound), for which the growth inhibition in assay [1] was 67% (active); in assay [4], 94% (active). Also, the inhibition in assay [2] was 2%; in assay [3], -1%. For the same compound, the result in assay [5], in assay [6], in assay [7] and in assay [8] was inactive.
Turning to `O=C(c1csc(-c2cccnc2)n1)N1CCc2cc3nccc(N4CCN5CCC[C@H]5C4)c3cc21`, the growth inhibition in assay [1] is 78% (active); in assay [4], 97% (active). Also, the inhibition in assay [2] is -7%; in assay [3], -3%. Also, the outcome in assay [5], in assay [6], in assay [7] and in assay [8] was inactive.
With `COc1ccc2nccc([C@@H](O)CN3CCC(NCc4ccc(OC)c(NC(C)=O)c4)CC3)c2c1`, the values for the growth inhibition in assay [1] and in assay [4] were 0% and 90% (active), respectively. In addition, the inhibition in assay [2] is -5%; in assay [3], -4%. Also, the outcome in assay [5], in assay [6], in assay [7] and in assay [8] was inactive.
As for `Cc1cc2nc(-c3ccc(/C=C/C(=O)NC4CCN(Cc5ccccc5)CC4)cc3)[nH]c2cc1C`, the growth inhibition in assay [1] is 89% (active); in assay [4], 98% (active). Besides, the inhibition in assay [2] was 18%; in assay [3], -2%. Moreover, the outcome in assay [5], in assay [6], in assay [7] and in assay [8] was inactive.
For `CCCN1CCC=C(c2cccc(Nc3nccc(Nc4cc(OC)ccc4C)n3)c2)C1`, the growth inhibition was 35% in assay [1] and 88% (active) in assay [4]. The inhibition was 15% in assay [2] and -1% in assay [3]. Moreover, the result in assay [5], in assay [6], in assay [7] and in assay [8] was inactive.
As for `OCCN1CCN(Cc2cccc(-c3cccc(-c4nc5ccc(F)cc5[nH]4)c3)c2)CC1`, the growth inhibition is 99% (active) in assay [1] and 102% (active) in assay [4]. The inhibition is 41% in assay [2] and -2% in assay [3]. Further, the outcome in assay [5], in assay [6], in assay [7] and in assay [8] was inactive.
Regarding `COc1ccc(S(=O)(=O)N2CCOCC2)cc1NC(=O)c1cc2ccccc2o1`, the growth inhibition in assay [1] was -1%; in assay [4], 93% (active). In addition, the results for the inhibition in assay [2] and in assay [3] were 8% and -2%, respectively. The result in assay [5], in assay [6], in assay [7] and in assay [8] was inactive.
For the compound `Cc1sc(CNCCCNc2cc(=O)c3ccccc3[nH]2)c(I)c1C`, the values for the growth inhibition in assay [1] and in assay [4] were 48% and 94% (active), respectively. Moreover, the inhibition was -10% in assay [2] and -4% in assay [3]. For the same compound, the result in assay [5], in assay [6], in assay [7] and in assay [8] was inactive.
On to `O=C(Nc1ccccc1)N1CCC(CN2CCOC(c3ccccc3)(c3ccccc3)C2)CC1`, for which the growth inhibition was 98% (active) in assay [1] and 96% (active) in assay [4]. The inhibition in assay [2] was 10%; in assay [3], 2%. Moreover, the result in assay [5], in assay [6], in assay [7] and in assay [8] was inactive.
With `CCC(C)NC(=O)Nc1ccc(-c2cccc(-c3nc4ccccc4[nH]3)c2)cc1` (configuration not stated), the growth inhibition in assay [1] was 37%; in assay [4], 94% (active). Besides, the inhibition in assay [2] was 41%; in assay [3], 7%. Also, the result in assay [5], in assay [6], in assay [7] and in assay [8] was inactive.
`CCCN(Cc1nnc(-c2cccs2)o1)C(=O)C1COc2ccccc2O1` (configuration not stated): the growth inhibition in assay [1] is 49%; in assay [4], 87% (active). For the same compound, the inhibition is 1% in assay [2] and 0% in assay [3]. The outcome in assay [5], in assay [6], in assay [7] and in assay [8] was inactive.
In the case of `Cc1[nH]c(C)c(-c2ccc(-c3cc(C(F)(F)F)cc(C(F)(F)F)c3)nc2)c(=O)c1Br`, the growth inhibition in assay [1] was 96% (active); in assay [4] it was 98% (active). Also, the inhibition was 18% in assay [2] and 0% in assay [3]. Further, the result in assay [5], in assay [6], in assay [7] and in assay [8] was inactive.
As for `CC(NC(C)c1cccc(Cl)c1)C(=O)Nc1cc(C(F)(F)F)ccc1N1CCOCC1` (configuration not stated), the growth inhibition in assay [1] was 33%; in assay [4] it was 89% (active). Besides, the inhibition in assay [2] is 30%; in assay [3], 1%. In addition, the outcome in assay [5], in assay [6], in assay [7] and in assay [8] was inactive.
In the case of `O=C(/C=C/c1ccc(Cl)c(Cl)c1)NCCCCCN1CCCC(CNC(=O)Nc2ccc(C(F)(F)F)cc2)C1` (configuration not stated), the growth inhibition was 7% in assay [1] and 100% (active) in assay [4]. Moreover, the results for the inhibition in assay [2] and in assay [3] were 27% and -9%, respectively. In addition, the outcome in assay [5], in assay [6], in assay [7] and in assay [8] was inactive.
